# Reference: PubChem BioAssay
# Activity calls are given as the source filed them.
# How the values were obtained:
# [1] = system: Plasmodium falciparum Sir2 (PF13_0152, Sir2A); assay: pfSir2 binders on small-molecule microarrays, primary screen, biochemical, small-molecule microarray, 635 nm fluorescence (AID 1098); settings: small-molecule microarray binding, fluorescence 635 nm; higher = more signal;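 also: score merges spot fluorescence intensity with its signal-to-noise ratio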
# [2] = small-molecule microarray binders of probe aDKK1, primary screen, biochemical, biotinylated probe, 635/667 nm fluorescence (AID 1099); settings: higher = more signal;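 also: score merges 667nm spot fluorescence with signal to noise across triplicate slides; reference of the scale not given here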
# [3] = small-molecule microarray binders of probe aCHRDL2, primary screen, biochemical, biotinylated probe, 635/667 nm fluorescence (AID 1100); settings: higher = more signal
# [4] = splicing luciferase reporter signal modulators, primary screen, spliceosome inhibition project, cell-based, HEK293, splice +/- reporter (AID 1101); settings: luminescence, 24 h, higher = more signal, called active from +8 up or from −8 down;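 also: HEK293 cells carrying a splicing-competent luciferase reporter gene; test concentration not given here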
# [5] = molecular target: Fibroblast growth factor 10 (Homo sapiens) (UniProt O15520); assay: FGF10 binders on small-molecule microarrays, primary screen, biochemical, small-molecule microarray, 635 nm fluorescence (AID 1102); settings: FGF10 binding, fluorescence 635 nm, higher = more signal
# Sequence of Fibroblast growth factor 10 (Homo sapiens) (O15520 whole entry, looked up): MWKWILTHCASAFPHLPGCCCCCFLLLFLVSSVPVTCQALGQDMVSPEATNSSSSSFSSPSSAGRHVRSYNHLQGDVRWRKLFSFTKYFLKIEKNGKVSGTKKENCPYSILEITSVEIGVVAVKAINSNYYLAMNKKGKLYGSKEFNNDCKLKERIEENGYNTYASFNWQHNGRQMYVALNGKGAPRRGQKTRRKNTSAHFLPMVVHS
# [6] = system: glycogen synthase kinase-3 (GSK3A per assay name; protocol says GSK3B); assay: GSK3 binders on small-molecule microarrays, primary screen, biochemical, small-molecule microarray, 635 nm fluorescence, GSK3A (AID 1103); settings: small-molecule microarray binding, fluorescence 635 nm; higher = more signal; also: the record names both GSK3A and GSK3B
# [7] = molecular target: Epidermal growth factor receptor (Homo sapiens) (UniProt P00533); assay: EGFR binders on small-molecule microarrays, primary screen, biochemical, small-molecule microarray, 635 nm fluorescence (AID 1104); settings: EGFR binding, higher = more signal;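 also: score merges 667 nm emission intensity with spot signal to noise over triplicate slides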
# Sequence of Epidermal growth factor receptor (Homo sapiens) (P00533 whole entry, looked up): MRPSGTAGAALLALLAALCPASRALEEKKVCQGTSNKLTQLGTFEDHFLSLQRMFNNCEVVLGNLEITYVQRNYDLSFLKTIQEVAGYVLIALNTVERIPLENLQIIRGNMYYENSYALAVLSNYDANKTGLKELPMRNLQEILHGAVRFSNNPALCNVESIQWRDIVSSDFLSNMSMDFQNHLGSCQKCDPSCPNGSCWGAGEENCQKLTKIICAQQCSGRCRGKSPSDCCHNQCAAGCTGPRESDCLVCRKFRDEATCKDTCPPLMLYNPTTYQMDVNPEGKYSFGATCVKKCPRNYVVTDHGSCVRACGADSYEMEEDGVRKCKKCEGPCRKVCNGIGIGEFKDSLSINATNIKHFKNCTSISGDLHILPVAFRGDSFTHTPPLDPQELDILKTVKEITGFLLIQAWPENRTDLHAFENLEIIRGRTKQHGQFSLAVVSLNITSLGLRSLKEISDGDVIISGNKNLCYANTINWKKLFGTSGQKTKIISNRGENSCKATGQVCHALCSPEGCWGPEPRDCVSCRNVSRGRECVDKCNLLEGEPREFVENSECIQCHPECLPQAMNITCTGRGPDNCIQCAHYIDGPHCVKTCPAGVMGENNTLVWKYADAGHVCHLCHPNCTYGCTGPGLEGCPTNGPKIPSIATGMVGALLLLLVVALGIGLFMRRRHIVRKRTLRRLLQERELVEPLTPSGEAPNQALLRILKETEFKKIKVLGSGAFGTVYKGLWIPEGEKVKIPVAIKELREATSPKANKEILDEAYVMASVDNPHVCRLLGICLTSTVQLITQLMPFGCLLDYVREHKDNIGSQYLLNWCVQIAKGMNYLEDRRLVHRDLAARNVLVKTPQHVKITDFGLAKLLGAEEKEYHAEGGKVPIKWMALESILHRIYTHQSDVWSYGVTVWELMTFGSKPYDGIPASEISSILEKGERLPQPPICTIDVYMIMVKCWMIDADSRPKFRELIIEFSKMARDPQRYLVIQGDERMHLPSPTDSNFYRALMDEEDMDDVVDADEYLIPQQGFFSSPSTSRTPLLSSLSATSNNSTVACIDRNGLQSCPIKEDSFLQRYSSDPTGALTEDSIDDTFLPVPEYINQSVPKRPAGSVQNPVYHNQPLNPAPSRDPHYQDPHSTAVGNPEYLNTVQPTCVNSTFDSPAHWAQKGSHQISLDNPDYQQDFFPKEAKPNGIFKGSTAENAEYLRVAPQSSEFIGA
# [8] = molecular target: Follistatin-related protein 3 (Homo sapiens) (UniProt O95633); assay: FSTL3 binders on small-molecule microarrays, primary screen, biochemical, small-molecule microarray, 635 nm fluorescence (AID 1105); settings: FSTL3 binding, higher = more signal;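 also: score merges emission near 667 nm and signal to noise per printed spot across three slides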
# Sequence of Follistatin-related protein 3 (Homo sapiens) (O95633 whole entry, looked up): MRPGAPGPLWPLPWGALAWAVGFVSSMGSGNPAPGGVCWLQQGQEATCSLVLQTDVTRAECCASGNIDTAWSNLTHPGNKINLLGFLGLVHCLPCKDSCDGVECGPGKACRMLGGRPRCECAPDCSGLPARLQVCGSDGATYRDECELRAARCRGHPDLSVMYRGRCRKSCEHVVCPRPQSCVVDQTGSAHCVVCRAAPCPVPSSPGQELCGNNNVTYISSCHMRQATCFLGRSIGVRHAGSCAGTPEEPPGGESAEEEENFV
# [9] = molecular target: Dickkopf-related protein 1 (Homo sapiens) (UniProt O94907); assay: DKK1 binders on small-molecule microarrays, primary screen, biochemical, small-molecule microarray, 635 nm fluorescence scan (AID 1106); settings: DKK1 binding, higher = more signal;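 also: score merges emission near 667 nm with signal to noise over three replicate slides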
# Sequence of Dickkopf-related protein 1 (Homo sapiens) (O94907 whole entry, looked up): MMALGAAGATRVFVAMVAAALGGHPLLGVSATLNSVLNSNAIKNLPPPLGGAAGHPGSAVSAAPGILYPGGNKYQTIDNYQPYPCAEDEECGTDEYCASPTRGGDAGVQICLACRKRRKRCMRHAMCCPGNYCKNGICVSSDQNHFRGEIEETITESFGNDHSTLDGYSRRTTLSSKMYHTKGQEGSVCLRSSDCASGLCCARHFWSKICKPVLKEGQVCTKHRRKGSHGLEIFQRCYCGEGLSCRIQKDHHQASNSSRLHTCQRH
# [10] = system: Inhibin beta A chain (activin A); assay: INHBA (activin A) binders on microarrays, primary screen, biochemical, small-molecule microarray, 635 nm fluorescence scan (AID 1107); settings: small-molecule microarray binding, higher = more signal;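 also: mouse activin A protein probed at 4.33 µg/mL on printed slides; score merges bound-protein fluorescence near 667 nm with spot signal-to-noise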
SMILES,composite z-score [1],composite z-score [2],composite z-score [3],z-score [4],composite z-score [5],composite z-score [6],composite z-score [7],composite z-score [8],composite z-score [9],composite z-score [10]
COCCCNC(=O)[C@]1(Cc2ccccc2CN=[N+]=[N-])N=C(c2ccc(OCCCO)cc2)O[C@@H]1c1ccccc1,0.465,0.383,0.775,-0.697 (inactive),0.573,0.778,-0.251,0.317,-0.817,0.493
C[C@]12C(=O)N(CCCCCCO)[C@@H]3C(=O)N(c4ccc(Cl)cc4)CC=CC31O[C@@H]1/C=C\CCCOC(=O)C12 (stereo not given in full),1.93,-0.134,0.391,-1.54 (inactive),-0.188,-0.431,-0.506,-0.394,-0.742,1.05
CC(C)C(O)C1C=CC2C(=O)N(C)C(=O)C2N1Nc1ccccc1 (stereo not given),0.778,1.36,0.598,1.01 (inactive),0.943,0.686,-0.0756,0.439,0.4,0.742
[N-]=[N+]=NCc1ccccc1[C@H]1OC(c2ccc(OCCCO)cc2)=N[C@@]1(CCS(=O)(=O)c1ccccc1)C(N)=O,1.37,0.605,1.07,-0.503 (inactive),1.5,1.1,-0.216,0.441,-0.0333,1.29
COCCOC(=O)N1C(=O)[C@@]2(c3cc(C#CC4=CCCCC4)ccc31)[C@H](c1ccc(O)cc1)N1[C@H](c3ccccc3)[C@H](c3ccccc3)OC(=O)[C@H]1[C@@H]2C(=O)Nc1nc2ccccc2s1,1.56,0.663,-0.277,0.51 (inactive),1.33,1.24,0.383,1.19,0.45,0.248
C=CCN1C(=O)[C@]2(CC=C)N=C(c3ccc(OCCCO)cc3)O[C@@H]2c2ccccc21,1.08,0.945,1.1,-0.436 (inactive),0.506,0.777,0.925,1.18,0.95,1.38
O=c1cccc(-c2ccc(C(F)(F)F)cc2)o1,-0.426,-0.0458,0.239,0.0423 (inactive),-0.46,-0.762,-0.215,-0.936,-0.572,0.339
Cc1ccc(C(C)CC(O)C2C=CC3C(=O)N(c4ccccc4)C(=O)C3N2Nc2ccc(C(C)C)cc2)o1 (stereo not given),0.938,1.14,1.37,1.46 (inactive),0.545,0.777,0.17,0.679,-0.252,1.13
COc1ccc([Si](C)(C)[C@@H]2[C@@H](CCn3cc([C@H](O)c4ccccc4)nn3)O[C@]3(C(=O)N(Cc4ccc(N5CCOC5=O)cc4)c4ccccc43)[C@H]2C)cc1,0.972,-0.168,-0.528,-0.242 (inactive),0.953,0.426,0.664,1.02,0.757,0.504
O=C1C[C@]2(c3ccc([N+](=O)[O-])cc3)C(=O)N(Cc3ccccc3)c3cc(CO)ccc3[C@H]2N1CC12CC3CC(CC(C3)C1)C2,-1.44,1.03,0.259,1.39 (inactive),-0.36,-0.855,-0.478,-0.791,-0.852,-0.544
COCCCNC(=O)[C@]1(CCC(=O)OC(C)(C)C)N=C(c2ccc(OCCCO)cc2)O[C@@H]1c1ccccc1,1.31,1.33,0.701,-0.307 (inactive),0.417,1.28,-0.301,-0.47,-0.261,-0.497
C=CCC(OC(C)=O)[C@@H]1[C@@H](N(Cc2cc3ccccc3o2)C(=O)Cc2ccc(F)cc2)c2cc(OCCCO)ccc2N1C(=O)c1ccc2ccccc2n1 (stereo not given in full),-0.278,-0.106,0.394,-0.509 (inactive),-0.0436,-0.497,0.112,-0.255,0.0645,1.2
CC(C)C(=C=CC[C@@H](O)c1ccccc1OCCO)C[C@@H](O)COCc1ccccc1,1.23,0.469,0.264,-2.12 (inactive),1.35,-0.0582,0.22,0.589,-0.691,1.35
C=CCNC(=O)[C@@H]1[C@H]2C(=O)O[C@H](c3ccccc3)[C@H](c3ccccc3)N2[C@H](c2ccccc2OCCO)[C@@]12C(=O)N(C(=O)OCCOC)c1ccc(C#CC3=CCCCC3)cc12,1.26,0.057,0.144,-1.1 (inactive),1.15,1.16,0.469,0.831,0.373,-0.0496
O=C(O)[C@H]1C[C@H]2C(=O)N3CCC[C@H]3C(=O)N2[C@H]1c1cccc(OCCO)c1,1.6,0.0484,0.0998,-0.184 (inactive),0.262,0.486,0.0626,0.384,0.884,-0.0254
CCOC(=O)C1=CC[C@@H](c2ccccc2)N(S(=O)(=O)c2ccc(C)cc2)C1,0.243,0.617,0.931,0.259 (inactive),-0.0077,0.121,0.0223,0.36,0.107,1.29
